ERAP1 HTS inh = blocks human ERAP1 aminopeptidase activity; Q9NZ08; recombinant ERAP1, Leu-AMC fluorescence, 60 min; inhibition, % at 10.7 µM; 340,000 tested, 0.15% active; AID 652197;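 active = mean replicate inhibition of at least 30%, or all replicates individually reaching that 30% level; inactive = mean below 30% and not every replicate reaching it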
HDAC3 inh = human HDAC3 inhibition. O15379. recombinant HDAC3, fluorogenic peptide/trypsin coupled, fluorescence. inhibition, % at 8.3 µM. 320,000 tested, 0.15% active; in the data active = inhibition above about 26%, passing the limit was not always enough
Target sequence (O15379 whole entry, looked up): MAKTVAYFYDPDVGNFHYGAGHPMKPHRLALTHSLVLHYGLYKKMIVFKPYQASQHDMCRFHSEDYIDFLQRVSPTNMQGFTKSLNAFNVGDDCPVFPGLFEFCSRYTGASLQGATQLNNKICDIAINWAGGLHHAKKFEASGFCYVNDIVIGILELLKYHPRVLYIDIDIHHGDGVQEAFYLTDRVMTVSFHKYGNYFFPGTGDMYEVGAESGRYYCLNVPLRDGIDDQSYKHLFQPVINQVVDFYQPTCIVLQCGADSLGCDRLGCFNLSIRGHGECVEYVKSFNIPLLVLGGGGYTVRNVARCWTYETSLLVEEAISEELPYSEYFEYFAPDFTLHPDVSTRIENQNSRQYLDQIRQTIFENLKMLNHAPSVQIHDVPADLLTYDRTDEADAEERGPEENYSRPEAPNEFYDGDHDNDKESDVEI
PDI turbidity = inhibitors of human protein disulfide isomerase; PDI insulin aggregation turbidity, A650, 90 min; inhibition, % at 10 µM; 350,000 tested, 0.052% active; AID 588391;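 active = mean inhibition across replicates of 30% or more, whatever share of single replicates reach that level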
SIRT5 inh = blocks human SIRT5 desuccinylation of peptide. Q9NXA8. Purified SirT5, succinyl-peptide AMC, trypsin-coupled fluorescence. inhibition, % at 15 µM. 330,000 tested, 1.1% active; in the data active = inhibition above about 15%
Target sequence (Q9NXA8 whole entry, looked up): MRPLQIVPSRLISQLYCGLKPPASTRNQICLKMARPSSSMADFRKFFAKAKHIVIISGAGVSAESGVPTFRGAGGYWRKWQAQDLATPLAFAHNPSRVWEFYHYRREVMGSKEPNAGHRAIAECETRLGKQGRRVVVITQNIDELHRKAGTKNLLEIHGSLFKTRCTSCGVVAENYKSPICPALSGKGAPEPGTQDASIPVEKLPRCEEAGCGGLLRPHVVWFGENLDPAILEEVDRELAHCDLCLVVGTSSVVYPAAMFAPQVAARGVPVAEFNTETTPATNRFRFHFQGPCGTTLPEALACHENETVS
ERp5 inh = ERp5 (human) disulfide isomerase inhibition. ERp5 insulin aggregation, absorbance 650 nm, 90 min. inhibition, % at 9.99 µM. 350,000 tested, 0.05% active;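 active = mean replicate inhibition above about 25%, with every replicate also reaching it, limit read from the data, passing the limit was not always enough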
Each line names hits and unclear results; the compound was inactive in the other large screens; ! = not confirmed by another sample. The entries come from a sample that favours hits as a whole.

Cc1ccc(NC(=O)C2CCCN2C(=O)c2cccs2)c(C)c1 (stereo not drawn)	ERAP1 HTS inh 56
Cc1ccc(S(=O)(=O)N[C@@H]2CC[C@@H](CC(=O)N3CCN(c4ccccc4)CC3)O[C@@H]2CO)cc1	SIRT5 inh 24 (no result: HDAC3 inh, PDI turbidity)
C[C@H]1CN([C@@H](C)CO)C(=O)Cc2cc(NS(=O)(=O)c3ccc(Cl)cc3)ccc2O[C@@H]1CN(C)Cc1ccc(Oc2ccccc2)cc1	SIRT5 inh 17 (no result: HDAC3 inh, PDI turbidity)
O=C(C[C@@H]1C=C[C@H](NC(=O)C2CCOCC2)[C@@H](CO)O1)NCC1CC1	none (no result: HDAC3 inh, PDI turbidity)
COc1ccccc1NC(=O)c1cc[n+](C)cc1	ERAP1 HTS inh 103
C[C@@H]1CN([C@H](C)CO)S(=O)(=O)c2ccc(-c3ccc(C#N)cc3)cc2O[C@H]1CN(C)Cc1cccc(F)c1	none (no result: HDAC3 inh, PDI turbidity)
O=C(CCN1CCCCC1)N[C@@H]1CC[C@@H](CCn2cc(-c3ccccc3)nn2)O[C@@H]1CO	none (no result: HDAC3 inh, PDI turbidity)
CC(=O)c1ccc(NC(=S)N2CC(C)CC(C)C2)cc1 (stereo not drawn)	SIRT5 inh 16
CN(C)CCCNC(=O)C[C@H]1CC[C@H]2[C@@H](COC[C@H](O)CN2S(=O)(=O)c2ccc(F)cc2)O1	SIRT5 inh 22 (no result: HDAC3 inh, PDI turbidity)
O=C(C[C@@H]1C=C[C@@H](NC(=O)Nc2cc(F)ccc2F)[C@H](CO)O1)Nc1ccccc1	none (no result: HDAC3 inh, PDI turbidity)
COC(=O)N(C)C[C@@H]1OCc2ccccc2-c2ccccc2C(=O)N([C@@H](C)CO)C[C@H]1C	none (no result: HDAC3 inh, PDI turbidity)
O=C(c1cccc(F)c1)N1CCN(C(=O)C2CC2)CC1	none (no result: ERAP1 HTS inh, SIRT5 inh, ERp5 inh)
CN(C)CC(=O)Nc1ccc2c(c1)[C@H]1C[C@@H](CC(=O)NCc3ccccc3)O[C@@H](CO)[C@H]1O2	none (no result: HDAC3 inh, PDI turbidity)
CNCc1cc(Br)c(OCC(=O)Nc2ccccc2OC)c(OC)c1	SIRT5 inh 24
C[C@H]1CN([C@@H](C)CO)S(=O)(=O)c2ccc(C3=CCCC3)cc2O[C@H]1CN(C)Cc1ccccc1	none (no result: HDAC3 inh, PDI turbidity)
Cc1cc(C)cc(N2C(=O)CC(Sc3ncn[nH]3)C2=O)c1 (stereo not drawn)	HDAC3 inh 29
O=C(Nc1ccccc1F)N[C@@H]1CC[C@@H](CCNC(=O)C2CCCC2)O[C@@H]1CO	none (no result: HDAC3 inh, PDI turbidity)
CC(C)C1C(=O)N(Cc2cn(Cc3ccco3)nn2)CCS(=O)(=O)N1Cc1ccc(-c2ccccc2)cc1 (stereo not drawn)	none (no result: HDAC3 inh)
CC(=O)CCc1ccc(OCC(=O)Nc2cccc(S(=O)(=O)N(C)c3ccccc3)c2)cc1	SIRT5 inh 17 (no result: HDAC3 inh)
CCCNC(=O)C[C@@H]1CC[C@@H]2[C@H](COC[C@@H](O)CN2C(=O)C2CCOCC2)O1	SIRT5 inh 16 (no result: HDAC3 inh, PDI turbidity)
COc1ccc(S(=O)(=O)N[C@@H]2CC[C@@H](CC(=O)NCCc3ccncc3)O[C@@H]2CO)cc1	none (no result: HDAC3 inh, PDI turbidity)
CCOC(=O)c1ccc(S(=O)(=O)NC2CC2)cc1	none
C[C@H](CO)N1C[C@H](C)[C@H](CN(C)Cc2ccc(Cl)c(Cl)c2)OCc2ccccc2-c2ccccc2C1=O	none (no result: HDAC3 inh, PDI turbidity)
C[C@@H]1CN([C@H](C)CO)C(=O)c2c(c3ccccc3n2C)-c2ccccc2CO[C@@H]1CN(C)Cc1ccc(Cl)c(Cl)c1	none (no result: HDAC3 inh, PDI turbidity)
COc1ccc(C#Cc2cnc3c(c2)C(=O)N([C@H](C)CO)C[C@H](C)[C@H](CN(C)C(=O)CN(C)C)O3)cc1	none (no result: HDAC3 inh, PDI turbidity)
COc1cc(/C=C2\SC(=S)N(NS(=O)(=O)c3ccccc3)C2=O)ccc1O	PDI turbidity 41 (no result: HDAC3 inh)
COc1ccc(S(=O)(=O)Nc2ccc3c(c2)C(=O)N([C@H](C)CO)C[C@H](C)[C@H](CN(C)Cc2ccc(C(F)(F)F)cc2)OCCCC[C@H](C)O3)cc1	SIRT5 inh 39 (no result: HDAC3 inh, PDI turbidity)
C[C@@H]1CCCCO[C@H](CN(C)C(=O)Nc2ccc3c(c2)OCO3)[C@@H](C)CN([C@H](C)CO)C(=O)c2cc(NS(=O)(=O)c3cn(C)cn3)ccc2O1	none (no result: HDAC3 inh, PDI turbidity)
Cc1ccc(S(=O)(=O)N[C@H]2CC[C@H](CC(=O)N3CCN(c4ccccc4)CC3)O[C@H]2CO)cc1	none (no result: HDAC3 inh, PDI turbidity)
Cc1noc(C)c1S(=O)(=O)Nc1cccc2c1O[C@H](CN(C)C(=O)Nc1ccc(C(F)(F)F)cc1)[C@H](C)CN([C@@H](C)CO)C2=O	ERp5 inh 63 (no result: HDAC3 inh, PDI turbidity)
CCc1nc2ccc(C(=O)N3CCN(C(C)=O)CC3)cn2c1N(CC)C(=O)NCCc1ccccc1	none (no result: HDAC3 inh)
CCNC(=O)C1CCCN(C(=O)c2ccc(OC)cc2)CC1 (stereo not drawn)	none (no result: HDAC3 inh)
Cc1ccc(C2=NN(S(=O)(=O)c3ccccc3)C(c3ccco3)C2)cc1 (stereo not drawn)	none
O=S1(=O)CC(N2CCN(CCO)CC2)CN1Cc1cn(Cc2cccc(C(F)(F)F)c2)nn1 (stereo not drawn)	SIRT5 inh 23 (no result: ERAP1 HTS inh, HDAC3 inh, PDI turbidity)
C[C@H](CO)N1C[C@H](C)[C@@H](CN(C)C(=O)NC2CCCCC2)Oc2ccc(NS(=O)(=O)c3cccs3)cc2C1=O	SIRT5 inh 16!
C[C@@H]1CCCCO[C@@H](CN(C)Cc2ccc(C(F)(F)F)cc2)[C@@H](C)CN([C@H](C)CO)C(=O)c2cc(NS(=O)(=O)c3cccs3)ccc2O1	none (no result: HDAC3 inh, PDI turbidity)
COc1ccc(NC(=O)N(C)C[C@H]2Oc3ccc(NS(=O)(=O)c4ccc(OC)cc4)cc3CC(=O)N([C@H](C)CO)C[C@H]2C)cc1	SIRT5 inh 20 (no result: HDAC3 inh, PDI turbidity)
CN(C)S(=O)(=O)c1cccc(NC(=O)c2cc3c(=O)n4ccccc4nc3s2)c1	SIRT5 inh 16
C[C@@H]1CN([C@@H](C)CO)C(=O)Cc2cc(NC(=O)C3CC3)ccc2O[C@@H]1CN(C)Cc1ccccc1	none (no result: HDAC3 inh, PDI turbidity)
Cc1n[nH]c(=O)c2c(NC(=O)CSc3nnnn3-c3ccc(O)cc3)oc(C)c12	PDI turbidity 42.6
CC(C)CC#Cc1ccc2c(c1)O[C@@H](CN(C)Cc1cccc(F)c1)[C@H](C)CN([C@H](C)CO)S2(=O)=O	SIRT5 inh 16 (no result: HDAC3 inh, PDI turbidity)
O=C(NCCc1csc(-c2cccnc2)n1)c1ccccc1Br	SIRT5 inh 15
COc1ccc(S(=O)(=O)Nc2ccc3c(c2)C(=O)N([C@@H](C)CO)C[C@@H](C)[C@H](CN(C)Cc2ccc(C(F)(F)F)cc2)OCCCC[C@H](C)O3)cc1	none (no result: HDAC3 inh, PDI turbidity)
CN(C)C(=O)C[C@H]1CC[C@H]2[C@@H](COC[C@H](O)CN2C(=O)c2ccncc2)O1	none (no result: HDAC3 inh, PDI turbidity)
COc1ccc(NC(=O)Nc2ccc3c(c2)C(=O)N([C@@H](C)CO)C[C@@H](C)[C@@H](CN(C)S(=O)(=O)c2ccccc2)OCCCC[C@@H](C)O3)cc1	none (no result: HDAC3 inh, PDI turbidity)
Cc1ccc(S(=O)(=O)Nc2ccc3c(c2)C(=O)N([C@@H](C)CO)C[C@@H](C)[C@@H](CN(C)C(=O)Nc2cccc4ccccc24)OCCCC[C@@H](C)O3)cc1	SIRT5 inh 17 (no result: HDAC3 inh, PDI turbidity)
CCC(=O)N(C)C[C@H]1Oc2cc(C#Cc3ccncc3)ccc2S(=O)(=O)N([C@@H](C)CO)C[C@@H]1C	none (no result: HDAC3 inh, PDI turbidity)
CC(C)(C)n1nnnc1C(c1cccnc1)N1CCOCC1 (stereo not drawn)	SIRT5 inh 20
COc1ccc(S(=O)(=O)N(C)C[C@H]2OCCCC[C@H](C)Oc3ccc(NS(=O)(=O)c4ccc(F)cc4)cc3C(=O)N([C@H](C)CO)C[C@@H]2C)cc1	SIRT5 inh 17.5 (no result: HDAC3 inh, PDI turbidity)
O=C(Nc1cccc(F)c1)N1C[C@@H]2[C@H](c3ccccc31)[C@@H](CO)N2C(=O)Cc1ccccn1	none (no result: HDAC3 inh, PDI turbidity)
COc1ccc(S(=O)(=O)N(C)C[C@@H]2OCCCC[C@H](C)Oc3ccc(NS(=O)(=O)c4ccc(F)cc4)cc3C(=O)N([C@@H](C)CO)C[C@@H]2C)cc1	SIRT5 inh 20.2 (no result: HDAC3 inh, PDI turbidity)
CN(C)CC(=O)N1[C@@H]2c3ccc(-c4ccccc4)c(=O)n3C[C@H]1[C@H](CO)[C@H]2C(=O)N1CCOCC1	none (no result: HDAC3 inh, PDI turbidity)

Source: PubChem BioAssay (Broad Institute)
